What all share (assay): NCI-60 one-dose screen, 48 h (100 = growth as untreated, 0 = no growth, -100 = all killed)
What all share (details): 10 µM unless noted

The subject of experiment [1] is T-47D breast.
The subject of experiment [2] is BT-549 breast.
The test system of experiment [3] is MDA-MB-435 melanoma.
For experiment [4], the system named is SW-620 colon.
Experiment [5] concerns MCF7 breast.
Experiment [6] deals with HCT-116 colon.
The subject of experiment [7] is HCC-2998 colon.
In experiment [8] the test system is KM12 colon.

This passage reports growth results from PubChem BioAssay (NCI).

This is part of a sample that, as a whole, favours compounds with a hit. Of some 83,000 tested, about 20% had one in any assay.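 Percent growth is the endpoint: 0 to 100 indicates growth inhibition (40 means 60% inhibition), 0 means no net growth, and negative values indicate cell death.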 A number with no mark means an inactive call. Calls of active or inactive are those of the source. The calls were made as follows: active = growth percent below 10; inactive = the rest.

Consider `C#Cc1cccc(NC(=O)c2ccc(NC(=O)CCl)cc2)c1`, for which the growth is 19.1% [8.25 µM] in experiment [1]; -44.8% [8.25 µM] (active) in experiment [2]; -4.26% [8.25 µM] (active) in experiment [3]; -75.5% [8.25 µM] (active) in experiment [4]; 4.22% [8.25 µM] (active) in experiment [5]; -30.3% [8.25 µM] (active) in experiment [6]. In addition, the growth in experiment [7] was 92.8% [8.25 µM]; in experiment [8] it was 37.9% [8.25 µM].

Turning to `Oc1ccc(CN2CCC(N3CCOCC3)CC2)c2cccnc12`, the growth in experiment [1] was 16.3%; in experiment [2], 29.8%; in experiment [3], 16.3%; in experiment [4] it was 22%; in experiment [5], 9.1% (active); in experiment [6], 9.68% (active). Also, the growth in experiment [7] is 51.5%; in experiment [8], 20.9%.

With `CCc1ccccc1-n1c(N)c(C#N)c(-c2ccc(N(C)C)cc2)c(C#N)c1=O`, the growth in experiment [1] was 80%; in experiment [2], 85.5%; in experiment [3], 100%; in experiment [4], 93%; in experiment [5] it was 94.9%; in experiment [6], 94.1%. For the same compound, the growth in experiment [7] was 104%; in experiment [8], 97.6%.

As to `O=c1cc(-c2ccc(Cl)cc2)[nH]c2ccccc12`, the growth was 87.2% in experiment [1]; 101% in experiment [2]; 5.74% (active) in experiment [3]; 56.9% in experiment [4]; 49.9% in experiment [5]; 73.2% in experiment [6]. For the same compound, the growth was 76.7% in experiment [7] and 43.7% in experiment [8].

As to `Cc1ccc2nc(NC(=O)CSc3nc(Nc4ccc([N+](=O)[O-])cc4)c(C#N)c(-c4ccccc4)n3)sc2c1`, the growth is -58.4% (active) in experiment [1]; 91.1% in experiment [2]; 107% in experiment [3]; 105% in experiment [4]; 87.1% in experiment [5]; 89.5% in experiment [6]. Moreover, the growth in experiment [7] is 102%; in experiment [8] it was 101%.

Turning to `FC(F)(F)c1cc(Nc2ccc3cc(OCCCN4CCOCC4)ccc3n2)ccc1Cl`, the growth in experiment [1] is 26%; in experiment [2], 87.9%; in experiment [3] it was 35%; in experiment [4] it was -13.7% (active); in experiment [5], 6.85% (active); in experiment [6], 14.5%. Moreover, the growth is -18.5% (active) in experiment [7] and 16.7% in experiment [8].

Turning to `CN1CCN(CCCOc2ccc3nc(Nc4ccc(F)c(F)c4)ccc3c2)CC1`, the growth in experiment [1] is 14.6%; in experiment [2], 79.9%; in experiment [3], -72.3% (active); in experiment [4], -32.2% (active); in experiment [5] it was 11.8%; in experiment [6] it was 5.76% (active). For the same compound, the growth in experiment [7] is -24.6% (active); in experiment [8] it was 11.8%.

Turning to `O=[N+]([O-])c1ccc(N2c3ccncc3Sc3ccncc32)cc1`, the growth in experiment [1] was 97.4%; in experiment [2] it was 114%; in experiment [3] it was 112%; in experiment [4], 103%; in experiment [5], 101%; in experiment [6] it was 91.6%. Moreover, the growth in experiment [7] was 110%; in experiment [8], 93.5%.

In the case of `CCCCNC(=O)Oc1ccc2c(=O)c3sc4c(=O)c5ccccc5c(=O)c4c3c(=O)c2c1`, the growth in experiment [1] is -38.5% (active); in experiment [2], -90.2% (active); in experiment [3], -88.9% (active); in experiment [4] it was -75.6% (active); in experiment [5] it was -59.2% (active); in experiment [6] it was -15.6% (active). Further, the growth in experiment [7] is -87.1% (active); in experiment [8], -29.9% (active).

For the compound `COc1cc(N=Nc2ccc(N)cc2)c(OC)cc1N=Nc1ccccc1.[Cl][Zn][Cl]`, the growth in experiment [1] is 88.2%; in experiment [2], 93.5%; in experiment [3] it was 98.7%; in experiment [4] it was 105%; in experiment [5], 85.6%; in experiment [6], 101%. Moreover, the growth in experiment [7] is 98.9%; in experiment [8] it was 105%.

As to `COc1cc(C2NC(=O)c3ccccc3N2)ccc1OCCCCCOc1c(OC)cc(C2=NOC(c3cc(OC)c(OC)c(OC)c3)C2)cc1OC` (stereo not given), the growth in experiment [1] is 39.8%; in experiment [2], 1.13% (active); in experiment [3], 23.3%; in experiment [4], 92.8%; in experiment [5] it was 32.3%; in experiment [6], 60%. In addition, the values for the growth in experiment [7] and in experiment [8] were 80.5% and 91.2%, respectively.

`C#CCOc1nc(C)cc(C)c1C#N`: the growth in experiment [1] was 96.2%; in experiment [2], 106%; in experiment [3] it was 99.9%; in experiment [4] it was 96.5%; in experiment [5], 95.5%; in experiment [6], 99.4%. The growth in experiment [7] is 103%; in experiment [8] it was 102%.

Consider `O=C(O)CN1C(=O)CCC1=O`, for which the growth in experiment [1] was 90.4%; in experiment [2], 103%; in experiment [3], 102%; in experiment [4], 114%; in experiment [5], 92%; in experiment [6], 115%. The growth in experiment [7] is 110%; in experiment [8], 104%.

Turning to `Cc1cc(NCc2cc(Nc3ccnc4cc(Cl)ccc34)ccc2F)nc(N2CCN(C)CC2)n1`, the growth in experiment [1] was -42.4% (active); in experiment [2] it was 28.2%; in experiment [3], -96.7% (active); in experiment [4], 0.137% (active); in experiment [5], 1.13% (active); in experiment [6] it was 0.262% (active). Further, the growth in experiment [7] was -35.2% (active); in experiment [8] it was 14.4%.

Regarding `COc1ccc(/C=c2\nc3n(-c4ccccc4)c4nc5c6c(sc5c(=N)n4n-3c2=O)CCCC6)cc1`, the growth was 71.9% in experiment [1]; 94.2% in experiment [2]; 89.5% in experiment [3]; 104% in experiment [4]; 71.9% in experiment [5]; 77% in experiment [6]. The growth was 105% in experiment [7] and 92.5% in experiment [8].
